# Results as given in PubChem BioAssay (NCATS).
# Several values for one entry are separate records, joined by “and”; a condition that tells them apart may be missing. Equal values may be shown once. Inconclusive results are not listed. More than one record can exist for a structure, and the calls need not agree. Activity calls are given as the source filed them. The call rests on the fitted dose curve; in most records, active means well fitted curve in the direction sought with a large enough effect; inconclusive means small, poorly fitted or top-dose-only effect, or another doubt; inactive means no such curve, though single readings can be large; an effect the other way counts as inactive or inconclusive.
# How the values were obtained:
# [1] = Viability qHTS for spleen associated tyrosine kinase inhibitor (SYKi) naive MV4-11 cells (AID 1963823); further: nearly all actives have a fitted effect of over 40% in size
# In short: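 Seeding of 500 SYKi-naive MV4-11 cells per well onto pre-dispensed compounds preceded a 72 hr incubation at 37 C. Luminescent CellTiter-Glo signal, read after 10 min at room temperature, reflected viable cells.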
# [2] = Viability qHTS for spleen associated tyrosine kinase inhibitor (SYKi) drug resistant MV4-11 cells (AID 1963824); further: nearly all actives have a fitted effect of over 35% in size
# In short: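 SYK inhibitor-resistant MV4-11 AML cells, 500 per well, added to predispensed compounds and incubated 72 hr at 37 C, 5% CO2. Viability measured by CellTiter-Glo luminescence after 10 min at room temperature.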
# [3] = Cellular viability qHTS for adrenocortical cancer (ACC) cell line SW-13 (AID 1963989); details: SW-13 ACC cells viability, CellTiter-Glo, 48 h; activity (max response): stronger effect = lower value; further: nearly all actives have a fitted effect of over 65% in size;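 on activity (max response): cells grown in serum-free medium with ITS supplement; on the % scale 0 is the no-effect control and ±100 the full control effect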
# In short: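 Luminescent ATP read-out (CellTiter-Glo, 20 min at room temperature) measured metabolically competent SW-13 cells after 48 h compound treatment. Final concentrations spanned up to 46 uM; bortezomib served as positive control.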
# [4] = Cellular viability qHTS for adrenocortical cancer (ACC) cell line NCI-H295R (AID 1963990); further: nearly all actives have a fitted effect of over 60% in size;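 on activity change, negative = viability loss: 0% = DMSO only wells and -100% = full killing with cytotoxic reference compound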
# In short: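 IC50 and maximal efficacy derive from four-parameter logistic modelling of titration curves, with reads scaled between DMSO-only wells (0%) and doxorubicin hydrochloride (100% inhibition). Compounds spanned up to 46 uM over 48 h.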
# Potency means the concentration at half of the fitted maximal effect.
smiles,measurement,setting,value
CC(=O)Oc1cc(C(C)C)c(OCCN(C)C)cc1C,Potency,[1],1.1 nM (active)
same,Potency,[2],inactive
same,activity (max response),[3],12.6% (inactive)
same,Potency,[4],inactive
C/C=C/c1ccc(OC)cc1,Potency,[1],inactive
same,Potency,[2],inactive
same,activity (max response),[3],7.49% (inactive)
same,Potency,[4],inactive
CC(C)(Oc1ccc(CCNC(=O)c2ccc(Cl)cc2)cc1)C(=O)O,Potency,[1],inactive
same,Potency,[2],inactive
same,activity (max response),[3],-0.538% (inactive)
same,Potency,[4],inactive
Nc1c(NC/C=C\COc2cc(CN3CCCCC3)ccn2)c(=O)c1=O,Potency,[1],inactive
same,Potency,[2],inactive
same,activity (max response),[3],4.55% (inactive)
same,Potency,[4],inactive
O=C(CCOCCOCCOCCOCCC(=O)Nc1c(I)cc(I)c(C(=O)O)c1I)Nc1c(I)cc(I)c(C(=O)O)c1I,Potency,[1],inactive
same,Potency,[2],inactive
same,activity (max response),[3],6.37% (inactive)
same,Potency,[4],inactive
Cc1c[nH]c2ncnc(N3CCC(CN)(C(=O)Nc4cccc(OC(=O)N(C)C)c4)CC3)c12,Potency,[1],517 nM (active) and 662 nM (active)
same,Potency,[2],1.3 µM (active) and 1.66 µM (active)
same,activity (max response),[3],-9.88% (inactive)
same,Potency,[4],inactive and 22.4 µM (active)
Cn1c(=O)c2c(ncn2CCO)n(C)c1=O,Potency,[1],inactive
same,Potency,[2],inactive
same,activity (max response),[3],-10.8% (inactive)
O=C(CCN1CCN(CCO)CC1)N1c2ccccc2Sc2ccc(C(F)(F)F)cc21,Potency,[1],inactive
same,Potency,[2],inactive
same,activity (max response),[3],-5.01% (inactive)
CC[C@]12C=CCN3CC[C@@]4(c5cc([C@@]6(C(=O)OC)CC7C[C@@H](C(C)(F)F)CN(Cc8c6[nH]c6ccccc86)C7)c(OC)cc5N(C)[C@H]4[C@@](O)(C(=O)OC)[C@@H]1OC(C)=O)[C@@H]32 (some centres undefined),Potency,[1],93.4 nM (active)
same,Potency,[2],0.105 µM (active)
same,Potency,[3],0.282 µM (active)
CC(=O)[C@]1(N)Cc2c(O)c3c(c(O)c2[C@@H](O[C@H]2C[C@H](O)[C@H](O)CO2)C1)C(=O)c1ccccc1C3=O,Potency,[1],5900 nM (active)
same,Potency,[2],4.68 µM (active)
same,activity (max response),[3],-6.73% (inactive)
same,Potency,[4],inactive
FC(F)(F)c1ccc(CNc2ccc(Cc3c[nH]c4ncccc34)cn2)cc1,Potency,[1],259 nM (active) and 116 nM (active)
same,Potency,[2],206 nM (active) and 291 nM (active)
same,Potency,[3],10 µM (active)
same,Potency,[4],11.2 µM (active)
Cc1cc(O)cc2c1[C@]1(C)CC[C@H]3C(C)(C)CCC[C@]3(C)[C@H]1C2,viability (% of control),[1],65.3% [at 4.97 µM] (inactive)
same,"viability, % of control",[2],59.2% [at 4.97 µM] (inactive)
same,activity (max response),[3],-14% (inactive)
same,"activity change, negative = viability loss",[4],-10.2% [at 3.81 µM] (inactive)
CC(=O)N1CCC[C@H]1C(=O)N[C@@H](Cc1cnc[nH]1)C(=O)N[C@@H](CO)C(=O)N[C@@H](CS)C(=O)N[C@@H](CC(N)=O)C(N)=O,Potency,[1],inactive
same,Potency,[2],inactive
same,activity (max response),[3],-17.6% (inactive)
same,Potency,[4],inactive
C=C1CCC2[C@](C)(CO)C(O)CC[C@]2(C)C1C/C=C1/C(=O)OCC1O (some centres undefined),Potency,[1],3320 nM (active)
same,Potency,[2],2.63 µM (active)
same,Potency,[3],25.1 µM (active)
OCc1ccccc1O[C@@H]1O[C@H](CO)[C@@H](O)[C@H](O)[C@H]1O,Potency,[1],inactive
same,Potency,[2],inactive
same,activity (max response),[3],-1.84% (inactive)
COc1cc(N2CCN(C)CC2)ccc1Nc1nccc(-c2cn(C)c3cnccc23)n1,Potency,[1],116 nM (active) and 209 nM (active)
same,Potency,[2],517 nM (active) and 590 nM (active)
same,activity (max response),[3],-3.47% (inactive)
CC(C)Nc1cccnc1N1CCN(C(=O)c2cc3cc(NS(C)(=O)=O)ccc3[nH]2)CC1,Potency,[1],inactive
same,Potency,[2],inactive
same,activity (max response),[3],-10.3% (inactive)
same,Potency,[4],inactive
Oc1cccc(-c2c3nc(c(-c4cccc(O)c4)c4ccc([nH]4)c(-c4cccc(O)c4)c4nc(c(-c5cccc(O)c5)c5ccc2[nH]5)CC4)C=C3)c1,Potency,[1],16800 nM (active)
same,Potency,[2],18.8 µM (active)
same,Potency,[3],6.51 µM (active)
COc1ccccc1C(=O)Nc1cc2c(cc1N1CCCCC1)n(C)c(=O)n2C,Potency,[1],14800 nM (active)
same,Potency,[2],14.8 µM (active)
same,activity (max response),[3],-17.1% (inactive)
COc1ccc2c(c1)[C@]1(C[C@H]1c1ccc3c(/C=C/c4ccc(CN5C[C@@H](C)O[C@@H](C)C5)cc4)n[nH]c3c1)C(=O)N2,Potency,[1],105 nM (active)
same,Potency,[2],0.332 µM (active)
same,Potency,[3],14.1 µM (active)
same,Potency,[4],6.31 µM (active)
CCC1=C[C@@H]2CN(C1)Cc1c([nH]c3ccccc13)[C@@](C(=O)OC)(c1cc3c(cc1OC)N(C)[C@H]1[C@@](O)(C(=O)OC)[C@H](OC(C)=O)[C@]4(CC)C=CCN5CC[C@]31[C@@H]54)C2,Potency,[1],8.4 nM (active) and 91 nM (active)
same,Potency,[2],7.5 nM (active) and 64.5 nM (active)
same,Potency,[3],0.143 µM (active)
same,activity (max response),[3],-91.8% (inactive)
same,Potency,[4],20.6 nM (active) and 2.54 µM (active)
O=C1NC(=O)/C(=C/c2cccc(C(F)(F)F)c2)S1,Potency,[1],inactive
same,Potency,[2],inactive
same,Potency,[3],25.1 µM (active)
CN(C)C(=S)SC(=S)N(C)C,Potency,[1],1680 nM (active)
same,Potency,[2],1.68 µM (active)
same,Potency,[3],9.2 µM (active)
same,Potency,[4],2.31 µM (active)
Cc1cc2c(cc1CC(=O)c1sccc1S(=O)(=O)Nc1onc(C)c1Cl)OCO2,Potency,[1],inactive
same,Potency,[2],inactive
same,activity (max response),[3],2.25% (inactive) and -17.1% (inactive)
same,Potency,[4],inactive
COc1c2occc2c(OC)c2c(=O)cc(C)oc12,Potency,[1],inactive
same,Potency,[2],inactive
same,activity (max response),[3],12.7% (inactive)
same,Potency,[4],inactive
C[C@]12CC[C@@H]3c4ccc(O)cc4CC[C@H]3[C@@H]1CC[C@@H]2OC(=O)CCC1CCCC1,Potency,[1],inactive
same,Potency,[2],inactive
same,activity (max response),[3],5.6% (inactive)
same,Potency,[4],inactive
CCCCC1=NC2(CCCC2)C(=O)N1Cc1ccc(-c2ccccc2-c2nn[nH]n2)cc1,Potency,[1],inactive
same,Potency,[2],inactive
same,activity (max response),[3],8.5% (inactive)
same,Potency,[4],inactive
CN(C)CCOc1ccccc1Cc1ccccc1,Potency,[1],inactive
same,Potency,[2],inactive
same,activity (max response),[3],9.36% (inactive)
same,Potency,[4],inactive
NC1=N[C@@]2(c3cc(NC(=O)c4ccc(F)cn4)ccc3F)COC[C@H]2CS1,Potency,[1],inactive
same,Potency,[2],14.8 µM (active)
same,activity (max response),[3],-8.2% (inactive)
same,Potency,[4],inactive
Cn1cc(-c2ccc(S(=O)(=O)n3ccc(/C=C/C(=O)Nc4ccccc4N)c3)cc2)cn1,Potency,[1],651 nM (active) and 934 nM (active)
same,Potency,[2],580 nM (active) and 742 nM (active)
same,Potency,[3],0.794 µM (active)
same,Potency,[4],0.891 µM (active)
O=C1Nc2ccc(Cl)cc2[C@@](C#CC2CC2)(C(F)(F)F)O1,Potency,[1],16.6 µM (active) and 5.17 µM (active)
same,Potency,[2],13.2 µM (active) and 5.8 µM (active)
same,Potency,[3],18.4 µM (active) and 25.1 µM (active)
same,Potency,[4],22.4 µM (active)
C[C@]12CCCN1CC1=NNC(=O)c3cc(F)cc4[nH]c2c1c34,Potency,[1],2630 nM (active)
same,Potency,[2],6.61 µM (active)
same,activity (max response),[3],-23.5% (inactive)
same,Potency,[4],inactive
CN=C(NC#N)NCCSCc1nc[nH]c1C,Potency,[1],inactive
same,Potency,[2],inactive
same,activity (max response),[3],-4.08% (inactive)
same,Potency,[4],inactive
CCCCCCCCCCCCCCCC[N+](C)(C)CC,Potency,[1],299 nM (active)
same,Potency,[2],0.668 µM (active)
same,Potency,[3],5.17 µM (active)
same,Potency,[4],7.31 µM (active)
CC(C)(Cc1ccc2ccccc2c1)NC[C@@H](O)COc1cccc(Cl)c1C#N,Potency,[1],6610 nM (active)
same,Potency,[2],6.61 µM (active)
same,Potency,[3],6.31 µM (active)
same,Potency,[4],6.31 µM (active)
C[C@]12C[C@H](O)[C@H]3[C@@H](CCC4=CC(=O)CC[C@@]43C)[C@@H]1CC[C@@H]2C(=O)CO,Potency,[1],inactive
same,Potency,[2],inactive
same,activity (max response),[3],4.71% (inactive)
same,Potency,[4],inactive
CN[C@@H]1C[C@H]2O[C@@](C)([C@@H]1OC)n1c3ccccc3c3c4c(c5c6ccccc6n2c5c31)C(=O)N[C@H]4O,Potency,[1],11.9 nM (active)
same,Potency,[2],0.0237 µM (active)
same,Potency,[3],0.376 µM (active)
same,Potency,[4],0.15 µM (active)
OCCn1cc(-c2ccc3c(c2)CC/C3=N\O)c(-c2ccncc2)n1,Potency,[1],16400 nM (active)
same,Potency,[2],18.6 µM (active)
same,activity (max response),[3],-9.16% (inactive)
same,Potency,[4],inactive
C[C@H](CCC(=O)O)[C@H]1CC[C@H]2[C@@H]3C(=O)C[C@@H]4CC(=O)CC[C@]4(C)[C@H]3CC(=O)[C@]12C,Potency,[1],inactive
same,Potency,[2],inactive
same,activity (max response),[3],15.5% (inactive)
same,Potency,[4],inactive
CCCCc1nc2cc(/C=C/C(=O)NO)ccc2n1CCN(CC)CC,Potency,[1],411 nM (active) and 525 nM (active)
same,Potency,[2],291 nM (active) and 468 nM (active)
same,Potency,[3],2 µM (active)
same,Potency,[4],0.708 µM (active)
Cc1[nH]cnc1CN1CCN(C(=O)N[C@@H](CC(C)C)C(=O)O)[C@@H](Cc2ccccc2)C1=O,Potency,[1],inactive
same,Potency,[2],inactive
same,activity (max response),[3],6.54% (inactive)
same,Potency,[4],inactive
C#C[C@]1(O)CC[C@H]2[C@@H]3[C@H](C)CC4=C(CCC(=O)C4)[C@H]3CC[C@@]21C,Potency,[1],inactive
same,Potency,[2],18.6 µM (active)
same,activity (max response),[3],-17.1% (inactive)
same,Potency,[4],inactive
CCN(C(=O)c1ccccc1OC)c1cc2c(cc1N1CCNC[C@H]1C)n(C)c(=O)n2C,Potency,[1],inactive
same,Potency,[2],inactive
same,activity (max response),[3],1.48% (inactive)
same,Potency,[4],inactive
C[C@]12CCC(=O)C=C1CC[C@@H]1[C@@H]2C(=O)C[C@@]2(C)[C@H]1CC[C@]2(O)C(=O)CO,Potency,[1],inactive
same,Potency,[2],inactive
same,activity (max response),[3],7.27% (inactive)
same,Potency,[4],inactive
CCCCC(=O)OCC(=O)[C@]1(O)Cc2c(O)c3c(c(O)c2[C@@H](O[C@H]2C[C@H](NC(=O)C(F)(F)F)[C@H](O)[C@H](C)O2)C1)C(=O)c1c(OC)cccc1C3=O,Potency,[1],148 nM (active)
same,Potency,[2],0.209 µM (active)
same,Potency,[3],2.82 µM (active)
same,Potency,[4],3.55 µM (active)
O=C(O)CCC(=O)c1ccc(-c2ccccc2)cc1,Potency,[1],inactive
same,Potency,[2],inactive
same,activity (max response),[3],23% (inactive)
same,Potency,[4],inactive
Fc1cccc(-n2cnc3c(NCc4nc5c(F)c(F)ccc5[nH]4)nc(N4CCOCC4)nc32)c1,Potency,[1],59 nM (active)
same,Potency,[2],0.186 µM (active)
same,Potency,[3],0.112 µM (active)
same,Potency,[4],0.447 µM (active)
Cc1c(F)cc(C(=O)NC2CC2)cc1-c1ccc(C(=O)NCC(C)(C)C)cn1,Potency,[1],164 nM (active)
same,Potency,[2],0.461 µM (active)
same,activity (max response),[3],1.4% (inactive)
same,Potency,[4],inactive
